# According to the supplement of paper PMC3334620:
# Over roughly 33,000 sequences, “E-score (-0.5 to 0.5)” has its median near -0.011; the highest 2% begin near 0.28. Shown is part of a subset that was picked to be rich in the highest values.
# Target: T1, Gcr1 (UniProt P07261)
# T1 sequence: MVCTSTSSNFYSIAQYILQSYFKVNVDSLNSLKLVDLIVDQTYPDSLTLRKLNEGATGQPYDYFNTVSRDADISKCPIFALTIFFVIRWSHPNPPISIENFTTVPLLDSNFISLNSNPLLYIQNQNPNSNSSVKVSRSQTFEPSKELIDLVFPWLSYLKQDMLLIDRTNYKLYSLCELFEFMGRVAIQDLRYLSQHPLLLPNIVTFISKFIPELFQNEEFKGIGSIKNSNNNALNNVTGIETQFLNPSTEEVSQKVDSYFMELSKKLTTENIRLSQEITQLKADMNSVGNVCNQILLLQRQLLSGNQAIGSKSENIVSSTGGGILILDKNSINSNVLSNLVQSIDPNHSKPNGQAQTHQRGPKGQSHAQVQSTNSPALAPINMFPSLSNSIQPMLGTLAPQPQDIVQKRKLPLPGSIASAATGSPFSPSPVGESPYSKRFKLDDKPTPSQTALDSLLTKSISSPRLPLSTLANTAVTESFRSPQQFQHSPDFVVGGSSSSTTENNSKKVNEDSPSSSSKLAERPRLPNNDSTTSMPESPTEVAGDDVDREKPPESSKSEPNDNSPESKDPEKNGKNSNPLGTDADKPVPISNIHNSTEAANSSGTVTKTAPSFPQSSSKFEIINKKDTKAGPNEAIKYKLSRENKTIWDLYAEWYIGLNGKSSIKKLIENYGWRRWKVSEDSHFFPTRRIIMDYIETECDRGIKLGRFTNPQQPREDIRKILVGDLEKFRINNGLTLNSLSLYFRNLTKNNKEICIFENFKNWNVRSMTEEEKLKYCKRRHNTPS
# Experiment: PBM E-score (8-mer binding enrichment) (E-score (-0.5 to 0.5)); higher = stronger / more preferred TF binding
# Settings: protein concentration: 100 nM; construct: GST-full length
# Description: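 Universal 'all 10-mer' protein binding microarrays (Agilent AMADID 015681) probed with GST-tagged S. cerevisiae TFs (full-length or DBD) made by in vitro transcription/translation (PURExpress), about 100-200 nM. Bound TF was detected with fluorescent anti-GST. Each ungapped 8-mer (which stands for itself and its reverse complement) is scored by the PBM enrichment score (E-score), a modified Wilcoxon-Mann-Whitney statistic from -0.5 to +0.5, computed with the Universal PBM Analysis Suite. Scale: above 0.35 generally sequence-specific binding.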
row,Sequence,PBM E-score
1,GCACCCCA,0.241
2,CCCGATGA,-0.0833
3,GCGTCTTA,0.239
4,TTCAGAAA,0.12
5,CATTGTTC,-0.0803
6,ACGTCAGA,-0.0561
7,ACTGGGAT,0.0877
8,GTTCTAAA,0.0776
9,CCAGAATA,0.283
10,AGATTCCC,0.265
11,CAGCTTCA,0.0949
12,CAAGGAAC,0.0885
13,CTTCCAAG,-0.132
14,ATGGCCCG,-0.309
15,ATGGAAGC,0.344
16,CGTAAGAA,-0.113
17,GAAGCCGA,0.401
18,CGCTCAAC,-0.0355
19,GCCGCAGC,0.0591
20,GGGCTCAC,-0.096
21,ATGGAATA,0.0994
22,GGCTTCCC,0.433
23,AAAGCCCC,-0.121
24,ATGGACGC,0.262
25,TCGCACCA,0.0244

row,Sequence,PBM E-score
1,AAGAAGAG,0.237
2,CGGCATCC,0.444
3,ATGGGGTA,-0.128
4,ATCGATCC,-0.0388
5,CGGCACCC,0.381
6,CAGCCCCG,-0.107
7,ACGCTGCT,0.34
8,CGTCTCCA,0.284
9,TATTGGGA,-0.02
10,CCCCACAA,0.305
11,GCGTCTAA,0.357
12,AATGGAAG,0.27
13,CCGGGACA,-0.0293
14,CTAAACGC,0.0998
15,ATCCAATC,0.13
16,AGCATCAA,0.0409
17,GCTTCTGA,0.0646
18,GATTCCAA,0.416
19,AAGCAGCT,0.33
20,AGGGTGCC,0.39
21,CCGCTTCA,-0.0817
22,GCCACTCC,-0.045
23,CGGCATCA,0.223
24,ATAGCACC,0.159
25,AATGCTCT,-0.112

row,Sequence,PBM E-score
1,AACCCGGG,0.0515
2,AATTCCTA,0.0723
3,AGAACCCC,0.0794
4,AGCAAGTA,-0.149
5,GAGTGGAC,-0.0196
6,GTTCCAAC,0.0801
7,CGGGCGTA,-0.097
8,ACGAATCT,0.122
9,GACCACTA,0.179
10,AATAGTGG,0.425
11,ATTTCGGG,0.0915
12,GGTGCCGA,0.285
13,ATTCAGCC,0.0229
14,CCCGAGAC,0.0132
15,CCACAAAA,0.282
16,AAGCGATC,-0.135
17,CCGTTAGG,0.0609
18,AGAATCTA,0.219
19,CAGGATCC,0.345
20,CGGCAGAC,-0.254
21,ACCTGCCT,-0.218
22,GGTGCCCA,0.382
23,ATTGGGTG,0.085
24,AGGAAGAG,-0.0854
25,ACTACAAC,0.0309

row,Sequence,PBM E-score
1,CAAATGGG,-0.0381
2,GGGGGAGA,-0.233
3,TGGACAAA,0.0886
4,CTAGCACA,-0.181
5,AGGCCGCG,0.0497
6,CTGGCTGA,-0.225
7,CCACTATC,0.368
8,CCGTCCAC,0.016
9,ATATTATG,0.132
10,GGAATTCA,0.192
11,GGTATTCA,0.0919
12,GGTTGACA,0.0705
13,CCCTTCCG,-0.286
14,GTTCTCCA,-0.137
15,CTAGCATA,0.017
16,ACTGGACA,0.0644
17,GAGATGCC,0.158
18,GCATCTCA,0.139
19,CAGTCCCA,0.0489
20,CAAGATTC,0.122
21,GTTTACCA,-0.022
22,ACAGCTCA,-0.146
23,GGTTGCCA,0.377
24,ATTGAAGA,0.0516
25,AACCAAGG,-0.00121

row,Sequence,PBM E-score
1,AGGCGCTA,0.0978
2,ACGACGCC,0.217
3,AGTTCCAC,0.0854
4,CCTTTCAG,-0.117
5,CCGCAACA,-0.0641
6,AGATACCA,0.246
7,AAGCTGCT,0.185
8,ATCCACGA,0.0269
9,CAATTTGG,0.222
10,GGGAGCCA,0.387
11,AACAGGAA,0.334
12,CACAATGA,0.0838
13,AGTTGCCA,0.134
14,AGCTAATA,0.0193
15,GGGCGCCA,0.403
16,CTCCGCGA,0.0908
17,GTGGGGTA,0.286
18,CGCTGCCC,0.164
19,ATAATGGG,0.326
20,CCGGTATA,0.191
21,CCACTACA,0.194
22,ATGCTACG,0.0159
23,ATGGATGC,0.389
24,ATCAGATA,-0.111
25,GTCAGGAC,0.00402

row,Sequence,PBM E-score
1,GAAGCCCC,0.381
2,GGCTCCCA,0.348
3,AGGTATCA,0.0276
4,TAAAGGTA,-0.0155
5,AGTGGTAA,-0.099
6,GAACGCTA,-0.111
7,ACCAACCA,0.0293
8,AACCGGAA,0.2
9,AGCCCAGA,0.0713
10,CAGGCAGG,-0.143
11,CTTATAAA,0.291
12,GTCGGTTA,-0.058
13,AGCAGCTG,0.311
14,CCTGTAGA,0.283
15,ACTCTCTC,-0.288
16,AGATTCCA,0.426
17,CATAGGCA,0.0323
18,ATAGTGTG,0.106
19,GACTTCCA,0.319
20,AGTTTCAT,0.116
21,ACCGTGGG,-0.00593
22,CCCCGCCC,0.338
23,ATAGGAAT,0.27
24,CGTATAAC,0.269
25,AACGCGGT,-0.107

row,Sequence,PBM E-score
1,CGAGTGCC,-0.132
2,ATTATGGA,0.161
3,GGCAACCC,0.176
4,GGAACCAA,0.31
5,ACGGCACG,-0.0602
6,AGGCATCA,-0.162
7,GAGCGTGC,-0.1
8,GTTCCTTA,0.0517
9,CCTGCGTA,0.0119
10,TGGCGCAA,-0.0289
11,CCAAGCCG,-0.0556
12,CATGCCAC,-0.109
13,CGACCGTC,-0.41
14,CGAGTAGC,-0.018
15,AATAACGT,0.00611
16,GAGAACCC,-0.162
17,AGAAGCTC,0.273
18,TGCGCCCA,0.0933
19,GGAGTCCC,0.286
20,CGCCATTC,0.0469
21,ACGTCTCC,0.101
22,GTTCATCA,0.108
